# Bioassay records from PubChem BioAssay.
# In the library only some 12% were active in any assay of this set; here they are far more common.
# Sfp PPTase inh: qHTS Assay for Inhibitors of Bacillus subtilis Sfp phosphopantetheinyl transferase (PPTase). 4'-phosphopantetheinyl transferase ffp (Bacillus subtilis), Q9F4F7. Biochemical Sfp PPTase activity, qHTS. Potency, µM, without a hit: largest response in the series, negative = inhibition, hits mostly inhibitors. hit rate 3.5% among 310,000;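 note: the enzyme is Sfp with the accession as filed and its product quenches rhodamine fluorescence; 0% = enzyme reaction without inhibitor and -100% = no enzyme wells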
#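 After 15 min at room temperature with compound, 15 nM Sfp received 5 uM rhodamine-CoA plus 12.5 uM BHQ-2-ybbR (50 mM Hepes pH 7.6, 10 mM MgCl2). Rate came from the fluorescence difference over 30 min, ex 525/em 598 nm.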
# PLK1 PBD inh: qHTS for Inhibitors of PLK1-PDB (polo-like kinase 1 - polo-box domain): Primary Screen. Potency, µM, inactives show max response, negative = inhibition, actives largely listed as inhibitors. hit rate 2.8% among 360,000. Plk1 PBD binding of FITC phosphopeptide, fluorescence polarization. Serine/threonine-protein kinase PLK1 (Homo sapiens), P53350; note: series mostly up to about 57 µM; nearly all actives have a fitted effect of over 65% in size
# Target sequence (P53350 whole entry, looked up, the tested form may be a part): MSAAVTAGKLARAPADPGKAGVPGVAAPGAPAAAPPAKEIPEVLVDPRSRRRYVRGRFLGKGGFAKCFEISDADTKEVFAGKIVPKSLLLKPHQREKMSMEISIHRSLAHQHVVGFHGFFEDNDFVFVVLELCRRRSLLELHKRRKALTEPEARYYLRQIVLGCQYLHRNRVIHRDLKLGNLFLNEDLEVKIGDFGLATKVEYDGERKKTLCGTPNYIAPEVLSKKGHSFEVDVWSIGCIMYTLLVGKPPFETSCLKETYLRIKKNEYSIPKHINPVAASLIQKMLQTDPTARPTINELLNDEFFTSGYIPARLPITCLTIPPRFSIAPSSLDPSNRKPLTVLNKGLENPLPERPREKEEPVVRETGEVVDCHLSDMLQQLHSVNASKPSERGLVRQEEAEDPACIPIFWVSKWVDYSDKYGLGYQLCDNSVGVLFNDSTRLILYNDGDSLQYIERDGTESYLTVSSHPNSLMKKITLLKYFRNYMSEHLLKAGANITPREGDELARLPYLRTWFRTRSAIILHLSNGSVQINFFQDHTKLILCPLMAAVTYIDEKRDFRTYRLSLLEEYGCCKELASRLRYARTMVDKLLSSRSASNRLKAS
# RORgamma inh: qHTS for inhibitors of ROR gamma transcriptional activity; Drosophila S2 Gal4-RORgamma UAS-luciferase reporter, 20 h; Potency, µM (highest dose often 53.6 µM), inactives show at the highest dose activity change, negative = inhibition, usual class: inhibitors; hit rate 5.4% among 310,000; AID 2551, 2010; note: nearly all actives have a fitted effect of over 60% in size
#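 Compounds are pin-transferred onto Drosophila Schneider cells expressing a copper-inducible Gal4–ROR gamma transactivation domain fusion. After 1 hr, copper sulfate is added to 700 uM final; luciferase is read 20 hr later.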
# Gal4-VP16 FLuc: VP16 counterscreen qHTS for inhibitors of ROR gamma transcriptional activity. Drosophila S2 Gal4-VP16 UAS-luciferase, luminescence, 20 h. Potency, µM (top dose mostly 53.6 µM), without a hit: top-dose activity, negative = inhibition, hits mostly inhibitors. hit rate 3.5% among 310,000. AID 2546, 2010;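 note: Gal4-VP16 expression switched on by copper sulfate through the metallothionein promoter; nearly all actives have a fitted effect of over 50% in size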
# ALDH1A1 inh: qHTS Assay for Inhibitors of Aldehyde Dehydrogenase 1 (ALDH1A1); Aldehyde dehydrogenase 1A1 (Homo sapiens), P00352; Purified ALDH1A1, NADH fluorescence, propionaldehyde substrate; Potency, µM (top dose mostly 75.3 µM), for the others: at the highest dose activity, negative = inhibition, most hits filed as inhibitors; hit rate 7.3% among 220,000; AID 1030, 2008; active = well fitted inhibition curve with a large enough effect, not every such curve was filed as active; inconclusive = small, poorly fitted or top-dose-only effect, or another doubt; inactive = no such curve, though single readings can be large or run the other way;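 note: plate controls were no enzyme wells and a reference inhibitor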
# The depositor's hits bear a star; ? = inconclusive; · = not tested or not shown; [ ] = remark or other dose. Unless noted, calls come from the whole dose curve; as a rule, active = well fitted curve in the direction sought with a large enough effect; inconclusive = small, poorly fitted or top-dose-only effect, or another doubt; inactive = no such curve, though single readings can be large; an effect the other way counts as inactive or inconclusive. Unless noted, % is set by controls: 0 for no effect and ±100 for the full control effect; potency is the fitted concentration of half-maximal effect.
SMILES,Sfp PPTase inh,PLK1 PBD inh,RORgamma inh,Gal4-VP16 FLuc,ALDH1A1 inh
Cc1nn2c(NCc3ccccn3)cc(C(C)(C)C)nc2c1-c1ccccc1,5.5%,-7.9%,0.251µM*,2.24µM*,·
CCCC1Cc2c(sc(NC(=S)NC(=O)c3ccccc3)c2C#N)CO1 (centres undefined),-8.3%,·,4.47µM*,?,?
O=C(O)c1[nH]c(-c2ccccc2)c2c1C(=O)N(C1CC1)C2=O,·,-10.0%,·,·,·
CC(=O)NC(Cc1ccc(F)cc1)C(=O)NC1CCN(c2nnnn2-c2ccccc2)CC1 (centres undefined),15.1%,-2.5%,10.9%,-2.7%,1µM*
Cc1ccn2c(/C=N/OCc3ccc(F)cc3)c(-c3ccc(Cl)cc3)nc2c1,?,-5.4%,?,-5.8%,22.4µM*
CCc1ccc(NC(=O)C(=O)NCCN2CCN(C(=O)c3ccco3)CC2)cc1,6.5%,-3.6%,?,-11.1%,22.4µM*
COc1ccc(NS(=O)(=O)c2cccc(C(=O)NCc3ccccc3CN3CCOCC3)c2)cc1,·,1.3%,·,·,·
COc1cc(C(=O)OCC(=O)Nc2c(C)n(C)n(-c3ccccc3)c2=O)c([N+](=O)[O-])cc1OC,·,-4.1%,·,·,·
S=c1[nH]nc(CCCc2n[nH]c(=S)o2)o1,?,21.2µM*,-27.1%,-1.4%,·
O=C1OC(O)c2cccc3cccc1c23 (centres undefined),·,11.0%,·,·,·
CCCn1c(CN2CCN(C)CC2)nc2ccccc21,-4.3%,-5.5%,1.5%,4.8%,-0.4%
O=C(CCCN1C(=O)/C(=C\c2cccs2)SC1=S)Nc1cc([N+](=O)[O-])ccc1O,7.4%,-20.3%,?,20µM*,·
O=C(/C=C/c1ccc([N+](=O)[O-])s1)N1CCN(c2ccccc2)CC1,-0.6%,-12.2%,-16.6%,-1.0%,·
CC[C@@]1(c2ccccc2C)C(=O)N(C(=O)OC)N1C(=O)OC,?,10.6µM*,?,-17.7%,·
CC(C)(Sc1cc(C(C)(C)C)c(O)c(C(C)(C)C)c1)Sc1cc(C(C)(C)C)c(O)c(C(C)(C)C)c1,9.5%,-16.0%,-6.2%,1.5%,4.4%
CCCCNC(=S)Nc1ccc(Oc2ccccc2)cc1,50.1µM*,?,1.41µM*,5.62µM*,?
O=C(N/C(=C\c1cccc([N+](=O)[O-])c1)C(=O)N1CCOCC1)c1cccc(Br)c1,-3.2%,3.2%,-0.8%,-10.6%,·
CC(C)(C)OC(=O)[C@H](C1N[C@@H](C(=O)O)C(C)(C)S1)N1C(=O)c2ccccc2C1=O (some centres undefined),·,·,·,·,3.4%[13.5 µM]
COc1cc(/C=N/NC(=S)Nc2cccnc2)cc(OC)c1OC,2.2%,-10.6%,-1.2%,0.6%,-0.4%
Cc1cc(C)cc(NC(=O)C2CCN(c3nccs3)CC2)c1,89.1µM*,-22.3%,-11.8%,4.0%,10.1%
S=c1nc(COc2ccccc2)[nH]c2ccccc12,31.6µM*,-13.6%,1.58µM*,17.8µM*,·
CCn1c(CC(=O)Nc2ccccc2F)nnc1SCC(=O)NC1=NCCS1,·,0.2%,·,·,·
Cc1cc(C)c2cc(C#N)c(SCC(=O)NCc3ccco3)nc2c1,22.4µM*,-13.2%,12.6µM*,?,?
Cc1cc2c(c(=O)n1-c1ccccc1)C1O[C@](c3ccsc3)(Cc3cc(C#N)ccc31)O2,7.1%,·,17.0%[10 µM],-4.2%[10 µM],·
COc1ccc(-c2nonc2NC(=O)c2ccco2)cc1OC,12.4%,-11.3%,-4.5%,-4.6%,·
SMILES,Sfp PPTase inh,PLK1 PBD inh,RORgamma inh,Gal4-VP16 FLuc,ALDH1A1 inh
CCCN1CCC(=O)N(C(CSc2ccc(Br)cc2)c2ccccc2)CC1 (centres undefined),11.4%,·,37.0%,28.7%,·
O=C(NCc1cccnc1)NC1(C(F)(F)F)Oc2ccc(Cl)cc2O1 (centres undefined),0.3%,3.4%,11.2µM*,?,11.3%
O=C(N/N=C/c1ccc(OC(=O)c2ccc([N+](=O)[O-])cc2)cc1)c1cccnc1,15.7%,4.0%,-10.5%,5.0%,·
O=C(CN1CCN(S(=O)(=O)c2ccc(Br)cc2)CC1)Nc1ccccc1F,-4.0%,-9.2%,35.2%,2.0%,28.2µM*
CCn1c(CN2CCN(c3ccc(Cl)cc3)CC2)nc2ccccc21,-13.3%,-0.4%,10µM*,8.91µM*,-0.9%
O=C(NCc1cccc(C(F)(F)F)c1)c1ccc2nc([C@@H]3O[C@H](CO)[C@@H](O)[C@H]3O)[nH]c2c1,·,-11.8%,·,·,·
CCOC(=O)CN1C(=O)S/C(=C/C=C/c2ccc(N(C)C)cc2)C1=O,6.0%,26.9%,1.5%,-13.5%,25.1µM*
COc1cc(CNc2ccccc2SC)ccc1O,79.4µM*,?,0.7%,5.3%,?
Cc1cc2c(NC(=O)Nc3ccc(F)cc3)cccc2nn1,35.5µM*,-3.6%,4.9%,7.5%,-7.7%
CC(=O)c1cccc(NC(=S)NC(=O)CC(C)(C)C)c1,6.4%,-8.1%,12.6µM*,?,-3.7%
O=C(Cc1cccc2ccccc12)Nc1ccc(OC(F)F)c(Cl)c1,6.3%,-2.5%,?,-9.4%,?
CC(=O)N(CC(O)CN(C(C)=O)c1c(I)c(C(=O)NC[C@@H](O)CO)c(I)c(C(=O)NC[C@@H](O)CO)c1I)c1c(I)c(C(=O)NC[C@@H](O)CO)c(I)c(C(=O)NC[C@@H](O)CO)c1I,28.7%,·,4.8%[2.98 µM],8.2%[17 µM],-7.4%[20.9 µM]
Cc1ccc(Cl)c(NC(=O)COC(=O)CNS(=O)(=O)/C=C/c2ccccc2)c1Cl,50.1µM*,-7.7%,-24.7%,-7.6%,9.9%
COc1ccccc1NC(=O)c1ccccc1S(=O)(=O)c1ccc([N+](=O)[O-])cc1,3.0%,-7.7%,-19.8%,-3.6%,·
CC(=O)c1ccc(NC(=O)CN2CCN(c3ncccn3)CC2)cc1,?,1.1%,12.1%,5.1%,8.91µM*
COc1cccc(/C=N/NC(=O)c2c(-c3ccccc3)noc2C)c1O,3.3%,-6.3%,0.355µM*,2µM*,-0.3%
Cc1[nH]c2ccccc2c1C(=O)C(C)OC(=O)c1ccc([N+](=O)[O-])o1 (centres undefined),5.8%,-19.7%,14.1µM*,-22.9%,?
Cc1cccc(Cc2c(C)nc3nc(SCC(=O)NCc4ccco4)nn3c2C)c1,44.7µM*,-5.3%,0.2%,13.1%,25.1µM*
NNC(=O)[C@@H](O)[C@H](O)C(=O)NN,·,·,·,·,1.1%[13.5 µM]
Cc1cc(C(=O)Nc2nc3c(s2)CCCC3)cs1,-7.0%,-13.3%,?,6.31µM*,?
COc1ccc(NCc2cc3cc(OC)ccc3[nH]c2=O)cc1,-3.4%,-12.2%,34.3%,-11.5%,8.91µM*
CCOC(=O)c1c(NC(=O)Cc2cccs2)sc(C(=O)N2CCCCC2)c1C,-23.8%,-1.2%,31.6%,-7.0%,2.51µM*
